# In the library only some 7.4% were active in any assay of this set; here they are far more common.
# FLuc counter = counter-screen for miR-21 project: firefly luciferase inhibitors or activators; purified FLuc, Km substrates, luminescence inhibition; Potency, µM (top dose mostly 57.5 µM), without a hit: at the top dose activity change, negative = inhibition, actives largely listed as inhibitors; actives 6.9% (n = 360,000);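 note: plate controls were vehicle for no effect and reference inhibitor for full effect; nearly all actives have a fitted effect of over 55% in size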
# Target sequence (P08659 whole entry, looked up): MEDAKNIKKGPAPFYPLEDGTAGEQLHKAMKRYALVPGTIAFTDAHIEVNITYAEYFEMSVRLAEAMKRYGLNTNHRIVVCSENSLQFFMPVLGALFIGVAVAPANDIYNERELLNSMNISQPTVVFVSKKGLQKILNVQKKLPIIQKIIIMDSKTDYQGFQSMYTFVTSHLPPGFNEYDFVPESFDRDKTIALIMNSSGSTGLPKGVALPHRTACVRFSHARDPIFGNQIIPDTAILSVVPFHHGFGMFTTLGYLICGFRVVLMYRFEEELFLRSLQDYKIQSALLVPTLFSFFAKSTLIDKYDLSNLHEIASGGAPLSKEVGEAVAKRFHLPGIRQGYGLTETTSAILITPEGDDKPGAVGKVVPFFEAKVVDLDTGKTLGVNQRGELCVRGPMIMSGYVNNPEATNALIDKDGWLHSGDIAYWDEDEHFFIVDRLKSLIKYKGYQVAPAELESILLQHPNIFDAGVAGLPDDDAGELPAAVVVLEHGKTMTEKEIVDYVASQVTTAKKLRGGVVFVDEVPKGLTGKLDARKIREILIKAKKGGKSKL
#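 Biochemical qHTS of compounds, final roughly 60 µM downward over six points, against 10 nM purified firefly luciferase using Km concentrations of substrates (10 uM D-luciferin, 10 uM ATP) in Tris acetate pH 7.5 buffer; luminescence output.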
# ELG1 genotoxic = inducers of genotoxicity in HEK293T ELG1-luciferase cells. HEK293T ELG1-luciferase reporter, luminescence, 16 h. Potency, µM (series often up to 46 µM), inactives show at the top dose activity change, positive = activation, actives largely listed as activators. actives 1.3% (n = 330,000). AID 504466; note: % of control where 0% means no effect; nearly all actives have a fitted effect of over 60% in size
#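 Screening used a luciferase reporter fused to human ELG1 in HEK293T cells. Luminescence was read on a CCD plate imager after 16 hr exposure and 30 min ONE-Glo incubation.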
# KinaseGlo FLuc = blocks Kinase-Glo luciferase, a counter-screen artifact. Q27757. Kinase-Glo luciferase, ATP luminescence, 8 min. Potency, µM (series often up to 38.3 µM), for the others: at the top dose activity change, negative = inhibition, actives largely listed as inhibitors. actives 0.28% (n = 200,000); note: % is set by controls: 0 for no effect and ±100 for the full control effect; nearly all actives have a fitted effect of over 60% in size
#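 Inhibition of Kinase-Glo luciferase light generation was assessed at 10 uM ATP in pH 7.2 imidazole buffer, with luminescence measured after eight minutes at ambient temperature.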
# NPC1 prom act = activates the NPC1 promoter; AID 485313; Potency, µM (highest dose often 9.22 µM), for inactives: at the top dose activation, actives largely listed as activators; Huh7 NPC1 promoter luciferase reporter, 24 h; actives 2.4% (n = 320,000); note: % of control where 0% means no effect; nearly all actives have a fitted effect of over 60% in size
#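 Stable NPC1-promoter luciferase Huh7 line; cpd (DMSO) 24 h, 37 °C, 5% CO2; Amplite luciferase reagent 10 min RT; luminescence readout. qHTS format.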
# SMN2 splice up = increases expression of the SMN2 splice variant | HEK293 SMN2-luciferase splicing reporter, luminescence, 30-36 h | Potency, µM (top dose mostly 46.1 µM), for inactives: at the highest dose activity change, positive = activation, hits mostly activators | actives 2.8% (n = 210,000) | AID 1458; note: % of control where 0% means no effect; nearly all actives have a fitted effect of over 55% in size
#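 qHTS luciferase splicing reporter: luminescence rises when SMN2 exon 7 is included in transfected HEK293 cells. Compound exposure lasted 30-36 h at 37C, with 4.5 mM final sodium butyrate as control, followed by a ONE-Glo read.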
# Rab9 promoter act = activates the Rab9 promoter; Huh7 Rab9 promoter-luciferase reporter, luminescence, 24 h; Potency, µM (doses to about 9.22 µM), for the others: top-dose activation, negative = inhibition, actives largely listed as activators; actives 2.8% (n = 320,000); AID 485297; note: % of control where 0% means no effect; nearly all actives have a fitted effect of over 60% in size
#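 Measured in stably transfected Huh7 cells bearing a Rab9 promoter–luciferase construct: 24 h compound treatment at 37 °C, followed by luminescence detection.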
# Active calls of the source: *; u = inconclusive; x = no result shown; [ ] = another dose, or the depositor's remark. Calls come from the whole dose curve; as a rule, active = well fitted curve in the direction sought with a large enough effect; inconclusive = small, poorly fitted or top-dose-only effect, or another doubt; inactive = no such curve, though single readings can be large; an effect the other way counts as inactive or inconclusive. Potency is the fitted concentration of half-maximal effect.
SMILES,FLuc counter,ELG1 genotoxic,KinaseGlo FLuc,NPC1 prom act,SMN2 splice up,Rab9 promoter act
Cc1csc(NC(=O)COc2ccc3c(c2)CCC3)n1,12µM*,u,x,u,x,3.5µM*
O=C(N/N=C/c1cccc2ccccc12)c1ccccc1Cl,7.6µM*,6%,x,-2%,x,3%
c1csc(-c2ccc3ccccc3n2)c1,7.6µM*,u,-9%,u,21%,u
CCOc1ccc(N2C(=O)c3ccccc3NC2(C)CC)cc1 (stereo unspecified),x,u,x,u,x,3.5µM*
CCCCC(=O)N(C)C,x,x,x,x,-7%,x
Cc1ccc(-c2cc(C(=O)N/N=C/c3c[nH]c4ccccc34)[nH]n2)cc1,11µM*,-1%,0%,-19%,-6%,-17%
C/C(=N\Nc1nc(C)cc(-c2ccccc2)n1)c1cccc(N)c1,3.4µM*,-4%,x,25%,x,0%
O=C(CN1CCN(CC(=O)Nc2ccccc2Cl)CC1)Nc1ccc2c(c1)OCCO2,-1%,-7%,1%,-5%,-7%,-1%
Cc1ccccc1C(=O)Nc1nnc(S(=O)(=O)N2CCc3ccccc32)s1,2%,x,x,x,x,x
COc1ccc(/C=C/C(=O)OCC(=O)Nc2ccc(Cl)c(S(=O)(=O)N(C)C)c2)cc1OC,24µM*,9%,2%,-5%,-1%,-2%
CCOc1ccc(-c2ccc(SCC(=O)NC3CCCCC3)nn2)cc1,0.38µM*,u,x,2µM*,x,1.6µM*
CCN(CC(=O)O)C(=O)c1cccnc1,x,x,-5%[7.66 µM],x,-12%[9.22 µM],x
Cc1ccc(NC(=O)Nc2cn(C)c(=O)c3ccccc23)c(Cl)c1,1%,x,x,x,x,x
CCOC(=O)Cc1cc(=O)n2[nH]c(-c3ccccc3)cc2n1,u,5%,2%,1%,22%,12%
S=C(N/N=C/c1ccc2ncccc2c1)Nc1ccccc1,4.8µM*,u,-4%,u,u,u
Cc1ccc(CNC(=O)Nc2ccc(Cl)cc2)cc1,-8%,u,x,u,x,4µM*
CCOC(=O)CC(=O)CSc1nnc2sc3ccccc3n12,u,4%,-2%,3%,-10%,3%
CCOC(=O)C1CCN(C(c2ccccc2OC)c2c(O)cc(C)n(CCOC)c2=O)CC1 (stereo unspecified),2%,x,x,x,x,x
CC(C)COc1ccc(-c2nn(-c3ccccc3)cc2CO)cc1,u,0%,x,0%,x,-5%
CCc1nnc(NC(=O)CSc2nc(C)cc(C)c2C#N)s1,u,u,2%,u,11µM*,0.5µM*
Cc1cc(-c2cc(N)n(-c3ccccc3)n2)c(C)n1C1CCCC1,6µM*,u,-2%,3.5µM*,1%,1.6µM*
CN(C)/C=C1\C(=O)N(c2ccc([N+](=O)[O-])cc2)N=C1c1ccccc1,u,9.2µM*,-6%,u,u,5.6µM*
Cc1cc(C)c(NC(=O)Cn2nc(-c3ccccc3)nc2-c2ccccc2)c(C)c1,2%,u,1%,1%,8%,-2%
CN(C)c1ccc(CNC(=O)c2ccc3c(c2)N(C)C(=O)C2CCCCN32)cc1 (stereo unspecified),3%,x,x,x,x,x
Cc1ccc(CNC(=O)C2CCCN(c3ncnc4onc(-c5ccc(F)cc5)c34)C2)cc1 (stereo unspecified),2%,x,x,x,x,x
SMILES,FLuc counter,ELG1 genotoxic,KinaseGlo FLuc,NPC1 prom act,SMN2 splice up,Rab9 promoter act
Cc1cccc(NC(=O)Cn2c(=O)nc(-c3ccccc3)c3ccccc32)c1C,3%,x,x,x,x,x
Cc1nn(-c2ccccc2)c(C)c1C(=O)Oc1ccccc1,17µM*,15%,x,28%,x,u
CCOc1ccc(CC(=O)Nc2c(C(=O)c3ccccc3)oc3ccc(OC)cc23)cc1OCC,-1%,x,x,x,-4%,x
COc1ccc(NC(=O)O/N=C/c2ccncc2)cc1,u,14%,1%,16%,-8%,17%
CCOC(=O)c1sc(=NC(=O)c2ccc(C)cc2)n(C)c1C,u,u,0%,19%,22µM*,u
O=C(Nc1nc2ccccc2[nH]1)C1CCN(C(=O)c2ccc(F)cc2)CC1,-14%,-2%,x,-4%,x,-1%
O=C(/C=C/c1ccccc1[N+](=O)[O-])OCC(=O)c1ccccc1,24µM*,8%,-1%,0%,7%,1%
CCCCn1c(=O)c2oc3ccccc3c2n(CC(=O)Nc2cccc(Cl)c2)c1=O,-4%,x,x,x,x,x
CC(=O)c1ccc(NC(=O)C2CCC(CNS(=O)(=O)c3cccc4nsnc34)CC2)cc1 (stereo unspecified),4%,x,x,x,-6%,x
O=C(Nc1cccc(-c2nc3ncccc3o2)c1)c1sc2ccccc2c1Cl,1.3µM*,-1%,-7%,u,-5%,u
CCN(CC)c1ccc(/C=C(/C#N)c2nc3ccc(C)cc3[nH]2)c(OC(C)C)c1,5.4µM*,-5%,-1%,-2%,-1%,-2%
CCOc1ccc(-c2cc(C(=O)N3CCN(c4cccc(C)c4)C(C)C3)c3ccccc3n2)cc1 (stereo unspecified),2.4µM*,x,x,x,x,x
Cc1c(N=Cc2nc3ccccc3[nH]2)c(=O)n(-c2ccccc2)n1C,13µM*,0%,-22%,14%,-35%,8%
COC(=O)c1c(-c2cccs2)csc1NC(=O)COc1ccccc1,6.7µM*,x,x,x,x,x
O=C1c2ccc(O)c(O)c2C(=O)c2c(O)ccc(O)c21,x,x,-20%,x,-16%,x
FC(F)(F)c1cccc(N2CCN(Cc3nnc(-c4ccc5c(c4)OCO5)o3)CC2)c1,6%,x,x,x,-28%,x
CCc1ccc(/C=C2\Oc3cc(OS(C)(=O)=O)ccc3C2=O)cc1,u,1%,-2%,-2%,-26%,-1%
Cc1ccc(S(=O)(=O)CCC(=O)Nc2ccc(Br)cc2C)cc1,-8%,x,x,x,x,x
Cc1cccc(-n2c(C)cc(C=C3C(=O)c4ccccc4C3=O)c2C)c1,0.85µM*,u,-12%,u,-21%,u
CC(=O)CCC(=O)N1CCCC(CNC(=O)c2ccc(-c3ccccc3)cc2)C1 (stereo unspecified),11µM*,4%,3%,17%,x,25%
CCOc1ccccc1NC(=O)c1ccc2c(=O)n3c(nc2c1)CCCCC3,u,-6%,x,11%,x,4%
O=C(N/N=C/C=C\c1ccccc1)c1cnccn1,u,4%,4%,-2%,16%,4%
NC(N)=N/N=C/c1ccccc1OC(F)F,1%,-2%,0%,0%,-8%,2%

# Bioassay records deposited in PubChem by National Center for Advancing Translational Sciences (NCATS).
